PubChem BioAssay (NCATS)
Inconclusive results are not listed. Unmarked numbers belong to inactive results. Activity calls are given as the source filed them. Calls come from the whole dose curve; as a rule, active = well fitted cell-killing curve with a large enough effect; inconclusive = small, poorly fitted or top-dose-only effect, or effect the other way; inactive = no such curve, though single readings can be large or run the other way.

experiment: Quantitative High-Throughput drug screen in 47 multiple myeloma cell lines against the NCATS MIPE library collection: PE2_PLB cell viability assay (AID 1919869); conditions: PE2_PLB myeloma cells viability, ATP luminescence, 48 h; series mostly up to 45.8 µM; viability (% of control): at the top concentration; note: nearly all actives have a fitted effect of over 35% in size
Method in brief: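 MIPE 4.0 approved/investigational drugs; 500 cells/well; 48 h 37 °C humidified 5% CO2; CTG luminescence readout; DMSO = 100%, media = 0% viability.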
Potency is the fitted concentration of half-maximal effect.

| SMILES | Potency | viability (% of control) |
| --- | --- | --- |
| CCCCCNC(=O)N1CCC(CN(Cc2ccc(Cl)cc2)Cc2ccc([N+](=O)[O-])s2)C1 (stereo not given) | 23.5 µM (active) |  |
| COCCOC(=O)C1=C(C)NC2=C(C(=O)CC(c3ccccc3OC)C2)C1c1cccc(O)c1 (stereo not given) | 16.6 µM (active) |  |
| CN[C@@H](C)C(=O)N[C@H]1CN(C(=O)CC(C)C)CC[C@H]2CC[C@@H](C(=O)NC(c3ccccc3)c3ccccc3)N2C1=O | 9.35 µM (active) |  |
| COCCCCC(=NOCCN)c1ccc(C(F)(F)F)cc1 | 18.7 µM (active) |  |
| Oc1ccc(C2=Cc3ccc(O)cc3OC2)cc1 | 9.35 µM (active) |  |
| O=c1ccn([C@@H]2O[C@H](CO)[C@H](O)[C@H]2O)c(=O)[nH]1 |  | 97.7% |
| O=C(OCC#CCSc1nnc(-c2cccc3ccccc23)o1)c1cc2ccccc2s1 |  | 121% |
| COC(=O)C1=CO[C@@H](O)[C@@H]2C(CO)=CC[C@@H]12 | 20.9 µM (active) |  |
| COc1ccc2cc(-c3nc(-c4ccc(S(C)=O)cc4)[nH]c3-c3ccncc3)ccc2c1 (stereo not given) | 14.8 µM (active) |  |
| C[C@]12CCC3c4ccc(O)cc4CCC3C1CCC2=O (stereo not given in full) |  | 83.2% |
| C=CCc1ccc(O)c(-c2ccc(O)c(CC=C)c2)c1 | 18.7 µM (active) |  |
| CC(C)(C(=O)NCC(F)(F)C(F)(F)F)C(=O)N[C@@H]1C(=O)Nc2ccccc2-c2ccccc21 | 18.7 µM (active) |  |
| Cc1ccn(-c2ccc(-c3ncco3)cc2)c(=O)c1-c1ccc2nc(N)ncc2c1 | 4.69 µM (active) |  |
| C[C@H](NC(=O)C(=O)Nc1ccccc1C(C)(C)C)C(=O)N[C@@H](CC(=O)O)C(=O)COc1c(F)c(F)cc(F)c1F |  | 118% |
| CC(C)(C)NC(=O)Nc1cccc(Nc2ncc(F)c(NC(C)(C)CO)n2)c1 | 18.7 µM (active) |  |
| COc1ccc2cccc(CCNC(C)=O)c2c1 |  | 110% |
| CC=CCC=CCCC(=O)[C@H]1O[C@@H]1C(N)=O | 23.5 µM (active) |  |
| NC1CCC(Nc2nc(Nc3ccc(C(=O)N4CCCCC4)cc3)c3ncn(-c4cccc(F)c4)c3n2)CC1 (stereo not given) |  | 99.4% |

| SMILES | Potency | viability (% of control) |
| --- | --- | --- |
| CC(C)(C)C(=O)Oc1ccc2c(c1)nc(NC(=O)c1cccc([N+](=O)[O-])c1)n2CCCO |  | 127% |
| CC[C@H]1OC(=O)[C@H](C)[C@@H](O[C@H]2C[C@@](C)(OC)[C@@H](O)[C@H](C)O2)[C@H](C)[C@@H](O[C@@H]2O[C@H](C)C[C@H](N(C)C)[C@@H]2O)[C@](C)(O)C[C@@H](C)CN(C)[C@H](C)[C@@H](O)[C@]1(C)O |  | 139% |
| C[N+](C)(C)CC(=O)O |  | 108% |
| NC(=O)c1cccc(-c2cc(Nc3ccc(OC(F)(F)F)cc3)ncn2)c1 | 18.7 µM (active) |  |
| CC[C@]1(O)C[C@@H]2CN(CCc3c([nH]c4ccccc34)[C@@](C(=O)OC)(c3cc4c(cc3OC)N(C=O)[C@@H]3C45CCN4CC=C[C@](CC)([C@H]45)[C@@H](OC(C)=O)[C@]3(O)C(=O)OC)C2)C1 (stereo not given in full) | 16.6 µM (active) |  |
| O=c1cc(-c2cccc3c2Sc2ccccc2S3)oc(N2CCOCC2)c1 | 18.7 µM (active) |  |
| O=C(O)C(O)Cc1ccc(O)c(O)c1 (stereo not given) | 16.6 µM (active) |  |
| C[C@H](NC(=O)c1sccc1OCc1ccc(Cl)cc1)c1ccccc1 | 18.7 µM (active) |  |
| CC1(C)S[C@H]2[C@H](NC(=O)[C@@H](N)c3ccc(O)cc3)C(=O)N2[C@@H]1C(=O)O |  | 103% |
| O=C1Nc2ccc(Cl)cc2C(C#CC2CC2)(C(F)(F)F)O1 (stereo not given) | 23.5 µM (active) |  |
| COc1cccc(-c2cc(=O)c3ccccc3o2)c1N | 4.18 µM (active) |  |
| CC[C@@H]1C=C(C)C[C@H](C)C[C@H](OC)[C@H]2O[C@@](O)(C(=O)C(=O)N3CCCC[C@@H]3C(=O)O[C@H](C(C)=C[C@@H]3CC[C@H](Cl)[C@H](OC)C3)[C@H](C)[C@@H](O)CC1=O)[C@H](C)C[C@H]2OC | 20.9 µM (active) |  |
| CON=C(C(=O)N[C@@H]1C(=O)N2C(C(=O)OCOC(=O)C(C)(C)C)=C(C=Cc3scnc3C)CS[C@H]12)c1csc(N)n1 | 18.7 µM (active) |  |
| CC(C)C(=O)Oc1ccc(CO)cc1[C@H](CCN(C(C)C)C(C)C)c1ccccc1 |  | 72.8% |
| COc1ccc(Cc2ccc(NC(N)=O)cc2)cc1-c1cccc(Cl)c1 |  | 115% |
| Cc1cccc(Nc2nc(-c3ccncc3)cs2)c1 | 23.5 µM (active) |  |
| CCOC1OC(=O)C[C@H]1NC(=O)[C@@H]1CCCN1C(=O)[C@@H](NC(=O)c1ccc(N)c(Cl)c1)C(C)(C)C (stereo not given in full) |  | 116% |
